The values that follow come from PubChem BioAssay (NCATS).

Assay [1] has as its target Arylsulfatase A (Homo sapiens) (UniProt P15289). As to the kind of experiment: qHTS screen for enhancers of Arylsulfatase A (ASA1): LOPAC Validation Assay (AID 720538). Put shortly:
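Read-out: fluorescence at Ex=525/Em=598 nm after 1N NaOH final stop. Patient fibroblasts carrying ASA-I179S had 48h compound exposure, then 14h room-temperature pNCS hydrolysis (0.5mM final) in lysis buffer. Signal increase = enhanced activity.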
A general note: In qHTS, concentration-response curves come from the screen itself.

A short description of assay [2]: qHTS for Activators of Parkin Expression: LOPAC Validation Assay (NLuc Reporter) (AID 720572). Put shortly: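 Parkin promoter-driven FLuc/NLuc neuronal reporter cells; 24 h plating, 7-pt dose response, 24 h at 37 C/5% CO2; FLuc then NanoLuc reagent, 10 min each, luminescence; DMSO/positive control normalized.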
Assay [3] concerns the target T1, Hexokinase-4 (Homo sapiens) + Glucokinase regulatory protein (Homo sapiens) (UniProt P35557+Q14397). As to the kind of experiment: qHTS assay for inhibitors of recombinant human GCK-GKRP interaction: Diaphorase-coupled assay (AID 743205). The procedure, abridged:
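Resorufin fluorescence (525/590 nm), read each minute over 30 min, reports GCK activity coupled via G6PDH and diaphorase. Reaction: 10 nM GST-GCK, 10 nM FLAG-GKRP, 5 mM glucose, 0.4 mM ATP, 0.15 mM NADP+, 0.1 mM resazurin.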

Assay [4] deals with T1, Hexokinase-4 (Homo sapiens) + Glucokinase regulatory protein (Homo sapiens). As to the kind of experiment: qHTS assay for inhibitors of recombinant human GCK-GKRP interaction: ADP-Glo assay (AID 743206). Put shortly:
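GST-GCK and FLAG-GKRP (15 nM each in the dispensed mix, with 2 uM S6P) react with 0.4 mM ATP and 5 mM glucose (final) in Hepes pH 7.6 for 60 min at room temperature. ADP is measured by ADP-Glo luminescence.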

Assay [5] shares this target. As to the kind of experiment: qHTS assay for inhibitors of recombinant human GCK-GKRP interaction: HTRF assay (AID 743207). The procedure, abridged: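 HTRF read-out (ex 320 nm; 615/665 nm emission) after 60 min RT equilibration of 5 nM GST-GCK, 5 nM FLAG-GKRP, 2 uM S6P, compound and anti-FLAG/anti-GST detection antibodies; signal normalized between DMSO wells with and without GCK.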

The nature of assay [6]: NS1 protein of Zika virus - qHTS assay to identify small molecule inhibitors in human HEK 293 cells (AID 1347053). Also: series mostly up to about 46 µM; nearly all actives have a fitted effect of over 55% in size. Put shortly: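 HEK 293 cells pretreated with compound for 1 h, then infected with ZIKV MR766 (MOI 0.5) for 24 h at 37 C. NS1 detected by TR-FRET with two anti-NS1 antibodies; normalized to uninfected (0%) and infected (100%) wells.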
Assay [7] deals with Tyrosine-protein phosphatase non-receptor type substrate 1 (Homo sapiens) + Leukocyte surface antigen CD47 (Homo sapiens) (UniProt P78324+Q08722). Kind of assay: CD47-SIRPalpha protein protein interaction - Alpha assay qHTS validation (AID 1347059).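 Also: bead proximity luminescence from CD47 binding SIRPalpha after compound preincubation with SIRPalpha.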 Put shortly:
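Binding is measured by AlphaScreen proximity: Ni-NTA acceptor beads capture His-CD47, streptavidin donor beads capture biotin-SIRPalpha. Each of three additions (SIRPalpha with compound, CD47, beads) incubates 30 min at room temperature protected from light.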

Assay [8] addresses Parathyroid hormone/parathyroid hormone-related peptide receptor (Homo sapiens) (UniProt Q03431). As to the kind of experiment: qHTS for PTHR1 Agonists: Optimization Screen against the NCGC LOPAC library (AID 1347079).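 Also: GloSensor cAMP luminescence in HEK-293 GP2 cells expressing human PTHR1 with IBMX.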 The procedure, abridged: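 Agonist readout: GloSensor cAMP luminescence, read after 15 min at room temperature. HEK-293-derived GP2 line carries PTHR1; compounds tested as a titration for 1 hr at 37C in presence of IBMX. M-PTH (1-15) served as control.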

The target of assay [9] is N-terminal Xaa-Pro-Lys N-methyltransferase 1 (Homo sapiens) (UniProt Q9BV86). As to the kind of experiment: qHTS Assay for Inhibitors of N-terminal methyltransferase 1 (NTMT1): LOPAC validation of the NTMT1 SAHH-coupled ThioGlo3 Assay (AID 1347143).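 Also: SAH from peptide methylation measured as thiol fluorescence via SAHH coupling and ThioGlo3; potency is read from the fitted curve at half-maximal effect; nearly all actives have a fitted effect of over 70% in size.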 The procedure, abridged:
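Inhibition of NTMT1 methylation of peptide SPKRIA is followed by converting SAH with SAHH and labelling the released thiol with ThioGlo3. Plates are read at 340/450nm before and 30 min after reagent addition, both at room temperature.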

The test system of assay [10] is Zika virus NS2B-NS3 protease (unlinked). Kind of assay: Optimization of GU AMC qHTS for Zika virus inhibitors: Unlinked NS2B-NS3 protease assay (AID 1347151). Also: potency is read from the fitted curve at half-maximal effect; nearly all actives have a fitted effect of over 80% in size. The procedure, abridged: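 Fluorescence read-out (340 nm ex / 450 nm em) of AMC peptide cleavage, taken immediately and after 15 min at room temperature (~20% conversion). Enzyme was the unlinked NS2B–NS3 complex at 25 nM in Tris pH 8.0 buffer.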

Assay [11] is described as follows: qHTS to identify inhibitors of the type 1 interferon - major histocompatibility complex class I in skeletal muscle: primary screen against the NCATS LOPAC collection (AID 1347405).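 Also: lytic HiBiT luminescence reporting HLA-B protein level.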 Put shortly: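 CRISPR-engineered immortalized human myoblasts (C25cl48) with HiBiT fused to endogenous HLA-B*08:01, stimulated with 4 ng/ml IFN-beta. LOPAC compounds tested as a 7-point 1:4.3 titration (top 46 uM final), 24 h at 37 C; lytic HiBiT luminescence read.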

A short description of assay [12]: Validation qHTS assay for inhibitors of Activation Induced Cytidine Deaminase (AID): UDG Counterscreen signal (AID 1347427). Put shortly: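 Counterscreen read of UDG activity (2 U/mL, 4/3x) in the FRET deamination format with AID (1 uM, 4/3x), DJC20/DJC23 substrates (250 nM, 4x), 4 h at room temperature. NaOH stop, fluorescence at 560 ex/665 em.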
The target in assay [13] is Single-stranded DNA cytosine deaminase (Homo sapiens) (UniProt Q9GZX7). Kind of assay: Validation qHTS assay for inhibitors of Activation Induced Cytidine Deaminase (AID): AID signal (AID 1347429). The procedure, abridged:
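FRET deamination assay: 1 uM AID (4/3x stock) with UDG, compound up to 114 uM, then 250 nM DJC20/DJC23 substrate (4x stock) for 4 hr at room temperature. NaOH added, 30 min; fluorescence read 540/590 nm.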

The nature of assay [14]: Primary qHTS for inhibitors of La Crosse Virus (LACV) - induced cell death in SH-SY5Y cells (AID 1508616).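 Also: top concentration of the series differs between compounds; higher means more rescue of cells from virus-induced death.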 The procedure, abridged: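 SH-SY5Y cells (6000/well) plated 24 h, then given compounds by pin transfer and LACV at 0.01 MOI for 6 days at 37C. Viability measured by ATPLite luminescence, normalized to infected DMSO and uninfected DMSO.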
For assay [15], the target named is Calcium and integrin-binding protein 1 (Homo sapiens) (UniProt Q99828). Kind of assay: Validation qHTS for Identification of Calcium Integrin Binding protein 1 (CIB1) Competitor (AID 1508618). Put shortly: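 Fluorescence polarization with 1 uM CIB1-GST and 100 nM FITC-alphaIIb peptide in HEPES pH 7.4, NaCl, 5 mM CaCl2, Tween20. Compounds at up to 114 uM final, preincubated with protein 15 min; read after 15 min more at RT.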
Sequence of Calcium and integrin-binding protein 1 (Homo sapiens) (Q99828 whole entry, looked up): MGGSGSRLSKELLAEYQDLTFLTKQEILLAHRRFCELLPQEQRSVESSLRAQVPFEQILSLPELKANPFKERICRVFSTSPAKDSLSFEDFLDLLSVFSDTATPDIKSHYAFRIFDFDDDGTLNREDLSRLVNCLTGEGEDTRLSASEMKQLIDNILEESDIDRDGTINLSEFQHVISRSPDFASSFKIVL

Assay [16] is described as follows: Primary qHTS for small molecule stabilizers of the endoplasmic reticulum resident proteome: Secreted ER Calcium Modulated Protein (SERCaMP) assay (AID 1508630). The procedure, abridged:
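GLuc-SERCaMP-expressing SH-SY5Y cells, pretreated 16 h with compound, are challenged with thapsigargin to empty ER calcium stores; after 4 h, coelenterazine is added directly to the medium and luminescence is imaged.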

The target in assay [17] is Rap guanine nucleotide exchange factor 3 (Homo sapiens) (UniProt O95398). Kind of assay: Confirmatory qHTS for agonist of cAMP-regulated guanine nucleotide exchange factor 3 (EPAC1) (AID 1645881).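 Also: EPAC1 catalysed release of BODIPY-GDP from Rap1B seen as fluorescence loss; nearly all actives have a fitted effect of over 75% in size.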
Sequence of Rap guanine nucleotide exchange factor 3 (Homo sapiens) (O95398 whole entry, looked up): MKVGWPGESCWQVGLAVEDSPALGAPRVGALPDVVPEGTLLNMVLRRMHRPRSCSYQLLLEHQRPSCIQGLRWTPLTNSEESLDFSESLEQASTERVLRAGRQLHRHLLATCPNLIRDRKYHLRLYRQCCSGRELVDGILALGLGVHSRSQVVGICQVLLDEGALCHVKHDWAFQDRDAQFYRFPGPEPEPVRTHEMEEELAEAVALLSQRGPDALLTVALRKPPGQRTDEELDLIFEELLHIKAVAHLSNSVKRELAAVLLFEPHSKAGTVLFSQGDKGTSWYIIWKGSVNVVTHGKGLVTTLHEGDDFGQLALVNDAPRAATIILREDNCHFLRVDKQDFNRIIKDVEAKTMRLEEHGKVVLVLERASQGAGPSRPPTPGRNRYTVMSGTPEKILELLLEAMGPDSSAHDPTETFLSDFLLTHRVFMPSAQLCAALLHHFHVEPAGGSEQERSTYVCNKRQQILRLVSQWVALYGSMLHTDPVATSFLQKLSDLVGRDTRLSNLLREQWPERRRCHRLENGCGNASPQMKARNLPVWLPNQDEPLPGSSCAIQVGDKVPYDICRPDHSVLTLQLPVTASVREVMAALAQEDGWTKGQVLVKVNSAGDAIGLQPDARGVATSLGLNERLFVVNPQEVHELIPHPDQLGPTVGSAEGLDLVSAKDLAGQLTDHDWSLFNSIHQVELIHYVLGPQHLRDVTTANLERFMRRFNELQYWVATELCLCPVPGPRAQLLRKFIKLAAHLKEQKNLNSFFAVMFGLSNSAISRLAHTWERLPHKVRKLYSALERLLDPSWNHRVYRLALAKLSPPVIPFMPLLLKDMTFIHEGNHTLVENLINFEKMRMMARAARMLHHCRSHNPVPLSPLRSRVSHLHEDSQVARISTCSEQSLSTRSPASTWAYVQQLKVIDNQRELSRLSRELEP
In assay [18] the target is Rap guanine nucleotide exchange factor 4 (Homo sapiens) (UniProt Q8WZA2). Kind of assay: Confirmatory qHTS for agonist of cAMP-regulated guanine nucleotide exchange factor 4 (EPAC2) (AID 1645884).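 Also: nucleotide exchange releases bodipy-GDP from Rap1 and this lowers its fluorescence; nearly all actives have a fitted effect of over 65% in size.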
Sequence of Rap guanine nucleotide exchange factor 4 (Homo sapiens) (Q8WZA2 whole entry, looked up): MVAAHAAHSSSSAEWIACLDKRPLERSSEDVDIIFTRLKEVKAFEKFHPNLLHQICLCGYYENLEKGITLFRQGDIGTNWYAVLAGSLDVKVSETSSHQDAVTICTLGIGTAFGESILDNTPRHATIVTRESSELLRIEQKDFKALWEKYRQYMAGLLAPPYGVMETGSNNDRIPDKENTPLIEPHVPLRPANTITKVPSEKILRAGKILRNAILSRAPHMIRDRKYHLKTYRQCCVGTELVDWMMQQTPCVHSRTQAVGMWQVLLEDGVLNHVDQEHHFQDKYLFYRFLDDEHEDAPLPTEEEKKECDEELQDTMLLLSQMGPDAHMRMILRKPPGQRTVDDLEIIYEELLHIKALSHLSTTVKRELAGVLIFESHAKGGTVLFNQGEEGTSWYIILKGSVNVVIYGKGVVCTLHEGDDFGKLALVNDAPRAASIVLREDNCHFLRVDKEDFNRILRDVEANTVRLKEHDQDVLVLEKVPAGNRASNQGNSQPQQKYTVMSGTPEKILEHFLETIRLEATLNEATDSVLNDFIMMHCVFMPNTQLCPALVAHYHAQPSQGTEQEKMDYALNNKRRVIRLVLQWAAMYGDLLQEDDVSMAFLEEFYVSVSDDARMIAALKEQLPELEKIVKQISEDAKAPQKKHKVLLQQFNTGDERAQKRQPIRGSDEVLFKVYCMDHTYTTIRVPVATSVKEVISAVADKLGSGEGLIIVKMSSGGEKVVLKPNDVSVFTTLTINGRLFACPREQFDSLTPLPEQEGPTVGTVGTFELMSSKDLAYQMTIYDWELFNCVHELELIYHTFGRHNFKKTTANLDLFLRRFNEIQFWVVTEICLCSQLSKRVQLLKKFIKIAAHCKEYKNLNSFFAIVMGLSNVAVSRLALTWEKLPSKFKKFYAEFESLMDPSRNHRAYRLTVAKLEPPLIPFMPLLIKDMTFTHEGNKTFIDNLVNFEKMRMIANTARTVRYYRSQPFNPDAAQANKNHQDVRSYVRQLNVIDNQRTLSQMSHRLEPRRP
Assay [19] has the same target. As to the kind of experiment: Confirmatory qHTS for antagonist of cAMP-regulated guanine nucleotide exchange factor 4 (EPAC2) (AID 1645885). Also: nearly all actives have a fitted effect of over 25% in size.
Assay [20] addresses Metallo-beta-lactamase type 2 (Klebsiella pneumoniae) (UniProt C7C422). As to the kind of experiment: qHTS to identify inhibitors of the New Delhi Metallo-beta-lactamase (NDM): assay validation screen against the NCATS LOPAC Collection (AID 1794843).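 Also: nitrocefin turnover by NDM-1 measured as 485 nm absorbance at plateau; series mostly up to about 38 µM.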 The procedure, abridged: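 NDM-1 at 2 nM final in 50 mM HEPES pH 7.0, 1 uM ZnSO4, 0.01% Tween20, preincubated with LOPAC compounds pinned in DMSO; 50 uM nitrocefin (stock) added. Hydrolysis read as absorbance at 485 nm in the plateau phase.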

Assay [21] concerns the target Glutathione peroxidase 1 (Homo sapiens) (UniProt P07203). Kind of assay: Primary qHTS Assay for Inhibitors of Recombinant Selenoprotein Glutathione Peroxidase 1 (GPX1) (AID 1845191). Also: nearly all actives have a fitted effect of over 65% in size. Put shortly:
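10 nM GPX1 + cpd, 30 min RT; start w/ 1 mM GSH, 0.5 mM cumene hydroperoxide, 0.5 mM NADPH, 100 nM GR, 0.01% BSA; buffer 50 mM Tris-HCl pH 7.5, 2 mM EDTA, 150 mM NaCl; Fl 340/450, 0 & 15 min.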

In assay [22] the target is Phospholipid hydroperoxide glutathione peroxidase GPX4 (Homo sapiens) (UniProt P36969). Kind of assay: Primary qHTS Assay for Inhibitors of Recombinant Selenoprotein Glutathione Peroxidase 4 (GPX4) (AID 1845192). Also: series mostly up to about 50 µM; nearly all actives have a fitted effect of over 65% in size. To be noted: outcome: dose series up to 50 µM unless noted. The procedure, abridged: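 NADPH consumption, followed by fluorescence at 340/450 nm between 0 and 15 min, reports GPX4 activity via coupled glutathione reductase (100 nM). Enzyme 200 nM was pre-exposed to compound 30 min; 0.5 mM cumene hydroperoxide and 1 mM GSH served as substrates.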
Sequence of Phospholipid hydroperoxide glutathione peroxidase GPX4 (Homo sapiens) (P36969 whole entry, looked up): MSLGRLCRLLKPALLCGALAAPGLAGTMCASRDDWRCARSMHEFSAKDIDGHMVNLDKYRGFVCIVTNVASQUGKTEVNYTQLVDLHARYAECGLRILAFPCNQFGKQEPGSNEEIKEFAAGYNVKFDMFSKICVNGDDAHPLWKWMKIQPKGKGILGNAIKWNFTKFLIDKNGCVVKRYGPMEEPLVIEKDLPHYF

Results filed as inconclusive are left out. The source made the active and inactive calls. Calls follow the shape of the dose curve; as a rule, active = well fitted curve in the direction sought with a large enough effect; inconclusive = small, poorly fitted or top-dose-only effect, or another doubt; inactive = no such curve, though single readings can be large; an effect the other way counts as inactive or inconclusive.

T1 sequence (P35557 whole entry, looked up): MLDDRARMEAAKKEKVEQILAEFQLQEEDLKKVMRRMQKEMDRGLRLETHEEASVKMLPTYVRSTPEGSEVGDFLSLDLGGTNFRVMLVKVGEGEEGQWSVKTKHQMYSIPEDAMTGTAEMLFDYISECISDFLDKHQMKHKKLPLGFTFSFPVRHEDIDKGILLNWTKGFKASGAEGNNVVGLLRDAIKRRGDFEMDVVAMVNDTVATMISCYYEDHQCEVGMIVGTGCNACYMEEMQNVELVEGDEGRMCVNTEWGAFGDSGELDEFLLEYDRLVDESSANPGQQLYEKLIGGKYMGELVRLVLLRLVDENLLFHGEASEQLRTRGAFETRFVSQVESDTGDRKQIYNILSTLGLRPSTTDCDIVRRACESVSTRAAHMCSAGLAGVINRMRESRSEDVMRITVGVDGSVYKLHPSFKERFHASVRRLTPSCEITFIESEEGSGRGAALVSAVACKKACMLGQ
T1 sequence (Q14397 whole entry, looked up): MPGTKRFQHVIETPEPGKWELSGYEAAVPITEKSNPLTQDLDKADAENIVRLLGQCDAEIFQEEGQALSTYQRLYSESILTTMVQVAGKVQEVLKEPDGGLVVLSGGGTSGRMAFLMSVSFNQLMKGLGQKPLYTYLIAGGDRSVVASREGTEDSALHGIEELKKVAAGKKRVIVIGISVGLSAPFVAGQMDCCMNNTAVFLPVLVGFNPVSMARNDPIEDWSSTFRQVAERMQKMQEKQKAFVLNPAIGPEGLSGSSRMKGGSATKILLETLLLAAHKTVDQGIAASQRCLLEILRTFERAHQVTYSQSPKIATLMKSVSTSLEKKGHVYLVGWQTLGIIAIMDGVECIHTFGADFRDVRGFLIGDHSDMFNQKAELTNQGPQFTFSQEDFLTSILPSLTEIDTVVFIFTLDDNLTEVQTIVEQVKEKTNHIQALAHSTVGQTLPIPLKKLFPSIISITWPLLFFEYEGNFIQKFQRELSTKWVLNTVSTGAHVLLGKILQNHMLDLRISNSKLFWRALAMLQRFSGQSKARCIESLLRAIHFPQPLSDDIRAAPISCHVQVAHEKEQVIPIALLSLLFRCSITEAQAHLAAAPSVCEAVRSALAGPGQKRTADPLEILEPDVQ
Sequence of Glutathione peroxidase 1 (Homo sapiens) (P07203 whole entry, looked up): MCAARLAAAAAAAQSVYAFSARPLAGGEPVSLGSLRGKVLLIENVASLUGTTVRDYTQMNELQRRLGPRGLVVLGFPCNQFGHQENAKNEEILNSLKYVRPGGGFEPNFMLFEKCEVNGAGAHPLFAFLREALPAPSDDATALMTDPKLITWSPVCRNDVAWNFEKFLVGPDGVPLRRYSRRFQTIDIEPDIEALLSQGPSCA
Sequence of Single-stranded DNA cytosine deaminase (Homo sapiens) (Q9GZX7 whole entry, looked up): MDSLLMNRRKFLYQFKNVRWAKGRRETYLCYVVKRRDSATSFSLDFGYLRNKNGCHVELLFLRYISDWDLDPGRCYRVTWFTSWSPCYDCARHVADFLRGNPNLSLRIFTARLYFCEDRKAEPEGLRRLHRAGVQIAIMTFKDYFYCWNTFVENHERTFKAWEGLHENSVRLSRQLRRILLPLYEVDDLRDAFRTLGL
Sequence of N-terminal Xaa-Pro-Lys N-methyltransferase 1 (Homo sapiens) (Q9BV86 whole entry, looked up): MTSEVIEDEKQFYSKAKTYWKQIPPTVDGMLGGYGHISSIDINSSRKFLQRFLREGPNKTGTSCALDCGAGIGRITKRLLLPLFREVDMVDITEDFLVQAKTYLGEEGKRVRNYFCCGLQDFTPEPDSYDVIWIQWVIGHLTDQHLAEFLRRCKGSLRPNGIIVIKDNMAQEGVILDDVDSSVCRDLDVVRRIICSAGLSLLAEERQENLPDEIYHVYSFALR
Sequence of Arylsulfatase A (Homo sapiens) (P15289 whole entry, looked up): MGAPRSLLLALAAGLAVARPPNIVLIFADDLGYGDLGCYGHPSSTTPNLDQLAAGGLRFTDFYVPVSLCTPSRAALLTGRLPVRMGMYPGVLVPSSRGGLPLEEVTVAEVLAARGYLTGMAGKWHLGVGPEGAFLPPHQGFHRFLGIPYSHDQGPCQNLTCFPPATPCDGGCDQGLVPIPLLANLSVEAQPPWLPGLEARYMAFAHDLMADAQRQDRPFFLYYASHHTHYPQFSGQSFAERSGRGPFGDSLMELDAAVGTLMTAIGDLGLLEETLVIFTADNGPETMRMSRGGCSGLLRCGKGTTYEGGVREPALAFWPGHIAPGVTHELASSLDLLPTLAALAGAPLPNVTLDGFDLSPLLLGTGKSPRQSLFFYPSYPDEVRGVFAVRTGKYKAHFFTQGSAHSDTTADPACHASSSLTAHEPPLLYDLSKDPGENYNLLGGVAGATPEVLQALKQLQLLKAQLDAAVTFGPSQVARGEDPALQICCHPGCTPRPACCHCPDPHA
Sequence of Metallo-beta-lactamase type 2 (Klebsiella pneumoniae) (C7C422 whole entry, looked up): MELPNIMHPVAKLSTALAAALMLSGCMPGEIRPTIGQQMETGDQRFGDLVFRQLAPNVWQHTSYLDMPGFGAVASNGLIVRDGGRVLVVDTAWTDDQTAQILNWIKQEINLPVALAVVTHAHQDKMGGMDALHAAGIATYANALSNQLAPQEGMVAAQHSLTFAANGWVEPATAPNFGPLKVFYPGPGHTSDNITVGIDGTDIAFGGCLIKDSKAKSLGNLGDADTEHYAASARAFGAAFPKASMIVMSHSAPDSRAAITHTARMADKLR

With `N#C/C(=C\c1ccc(O)c(O)c1)C(=O)Nc1ccccc1`, the Potency entry in assay [1], in assay [7], in assay [11], in [13], in [16] and in assay [19] was “inactive” each time. Besides, the Potency result in [20], in [21] and in assay [22] was “inactive” throughout. The call in assay [2], in [3], in assay [4], in assay [5], in assay [6] and in assay [8] was inactive. For the same compound, the call in assay [12], in assay [14], in assay [15], in assay [17] and in [18] was inactive. Moreover, the results for the Potency in assay [9] and in assay [10] were 39.8 µM (active) and 3.36 µM (active), respectively.
